PubChem BioAssay (EPA / NIEHS)
Activity calls are given as the source filed them. The calls were made as follows: active = hit-call score of the fitted dose curve at least 0.9, where 1 is the maximum; inactive = score below 0.9.

Tests used:
[1] = read-out: Tissue plasminogen activator (tPA), PLAT (gene 5327); assay: BSK_BE3C_tPA: BioMAP Diversity Plus: BE3C Assay for Tissue plasminogen activator (tPA) Biomarker Activity (AID 2283041); conditions: primary human bronchial epithelial cells; actives raise or lower the signal
How it was run: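 Human primary bronchial epithelial cells were dosed with chemical and tPA biomarker levels measured by ELISA 24 hours later. Activity was fitted bidirectionally against DMSO as negative control and baseline.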

[2] = read-out: Interleukin-8 (IL8), CXCL8 (gene 3576); assay: BSK_CASM3C_IL8: BioMAP Diversity Plus: CASM3C Assay for Interleukin-8 (IL8) Biomarker Activity (AID 2283042); conditions: primary human coronary artery smooth muscle cells; actives raise or lower the signal;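 also: IL-8 protein level quantified by ELISA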
[3] = read-out: Human Leukocyte Antigen - DR isotype (HLADR), HLA-DRA (gene 3122); assay: BSK_CASM3C_HLADR: BioMAP Diversity Plus: CASM3C Assay for Human Leukocyte Antigen - DR isotype (HLADR) Biomarker Activity (AID 2283043); conditions: primary human coronary artery smooth muscle cells; actives raise or lower the signal;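 also: cell-surface HLA-DR protein level quantified by ELISA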
[4] = read-out: Macrophage colony-stimulating factor (MCSF), CSF1 (gene 1435); assay: BSK_CASM3C_MCSF: BioMAP Diversity Plus: CASM3C Assay for Macrophage colony-stimulating factor (MCSF) Biomarker Activity (AID 2283044); conditions: primary human coronary artery smooth muscle cells; actives raise or lower the signal;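 also: M-CSF protein amount quantified by ELISA after 24 h exposure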
[5] = read-out: Low-density lipoprotein receptor (LDLR), LDLR (gene 3949); assay: BSK_CASM3C_LDLR: BioMAP Diversity Plus: CASM3C Assay for Low-density lipoprotein receptor (LDLR) Biomarker Activity (AID 2283045); conditions: primary human coronary artery smooth muscle cells; actives raise or lower the signal;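 also: LDLR protein level on the cell surface quantified by ELISA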
[6] = read-out: Monocyte Chemoattractant Protein-1 (MCP1), CCL2 (gene 6347); assay: BSK_CASM3C_MCP1: BioMAP Diversity Plus: CASM3C Assay for Monocyte Chemoattractant Protein-1 (MCP1) Biomarker Activity (AID 2283046); conditions: primary human coronary artery smooth muscle cells; actives raise or lower the signal;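 also: MCP-1 level quantified by ELISA 24 h after dosing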
[7] = BSK_CASM3C_Proliferation: Cell Proliferation Assessment in the BioMAP Diversity Plus: CASM3C Assay (AID 2283047); conditions: primary human coronary artery smooth muscle cells;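 also: sulforhodamine B total protein stain as relative cell number at 560 nm; sub-confluent cells exposed 48 h before staining; fitted both ways against DMSO so gain or loss of cell number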
[8] = read-out: Monokine induced gamma interferon (MIG), CXCL9 (gene 4283); assay: BSK_CASM3C_MIG: BioMAP Diversity Plus: CASM3C Assay for Monokine induced gamma interferon (MIG) Biomarker Activity (AID 2283048); conditions: primary human coronary artery smooth muscle cells; actives raise or lower the signal;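 also: MIG protein level measured by ELISA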
[9] = read-out: serum amyloid A (SAA), SAA1 (gene 6288); assay: BSK_CASM3C_SAA: BioMAP Diversity Plus: CASM3C Assay for serum amyloid A (SAA) Biomarker Activity (AID 2283049); conditions: primary human coronary artery smooth muscle cells; actives raise or lower the signal;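 also: SAA protein level quantified by ELISA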
[10] = BSK_CASM3C_SRB: Viability Assessment in the BioMAP Diversity Plus: CASM3C Assay (AID 2283050); conditions: primary human coronary artery smooth muscle cells;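 also: total protein by SRB staining as cytotoxicity measure in parallel cultures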
[11] = read-out: Thrombomodulin, THBD (gene 7056); assay: BSK_CASM3C_Thrombomodulin: BioMAP Diversity Plus: CASM3C Assay for Thrombomodulin Biomarker Activity (AID 2283051); conditions: primary human coronary artery smooth muscle cells; actives raise or lower the signal;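 also: thrombomodulin protein level measured by ELISA 24 h after dosing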
[12] = read-out: Tissue Factor, F3 (gene 2152); assay: BSK_CASM3C_TissueFactor: BioMAP Diversity Plus: CASM3C Assay for Tissue Factor Biomarker Activity (AID 2283052); conditions: primary human coronary artery smooth muscle cells; actives raise or lower the signal;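 also: cell surface tissue factor protein level read by ELISA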
[13] = read-out: Interferon-gamma inducible Protein 10 (IP10), CXCL10 (gene 3627); assay: BSK_hDFCGF_IP10: BioMAP Diversity Plus: hDFCGF Assay for Interferon-gamma inducible Protein 10 (IP10) Biomarker Activity (AID 2283053); conditions: primary human foreskin fibroblasts; actives raise or lower the signal
How it was run: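 Human foreskin fibroblast primary cells (hDFCGF system) were dosed with chemical and assayed at 24 h; IP-10 measured by ELISA. Activity fitted bidirectionally relative to DMSO negative control as baseline.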

[14] = read-out: Urokinase-type plasminogen activator receptor (uPAR), PLAUR (gene 5329); assay: BSK_CASM3C_uPAR: BioMAP Diversity Plus: CASM3C Assay for Urokinase-type plasminogen activator receptor (uPAR) Biomarker Activity (AID 2283054); conditions: primary human coronary artery smooth muscle cells; actives raise or lower the signal;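 also: cell-surface uPAR protein level quantified by ELISA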
[15] = read-out: Vascular cell adhesion molecule 1 (VCAM1), VCAM1 (gene 7412); assay: BSK_CASM3C_VCAM1: BioMAP Diversity Plus: CASM3C Assay for Vascular cell adhesion molecule 1 (VCAM1) Biomarker Activity (AID 2283055); conditions: primary human coronary artery smooth muscle cells; actives raise or lower the signal;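 also: VCAM-1 protein level quantified by ELISA on the cells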
[16] = read-out: Collagen III, COL3A1 (gene 1281); assay: BSK_hDFCGF_CollagenIII: BioMAP Diversity Plus: hDFCGF Assay for Collagen III Biomarker Activity (AID 2283056); conditions: primary human foreskin fibroblasts; actives raise or lower the signal
How it was run: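 hDFCGF primary human dermal fibroblasts; 24 h chemical exposure; collagen III by ELISA; bidirectional curve fit vs DMSO baseline (gain or loss of signal).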

[17] = read-out: Epidermal growth factor receptor (EGFR), EGFR (gene 1956); assay: BSK_hDFCGF_EGFR: BioMAP Diversity Plus: hDFCGF Assay for Epidermal growth factor receptor (EGFR) Biomarker Activity (AID 2283057); conditions: primary human foreskin fibroblasts; actives raise or lower the signal
How it was run: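 Primary human foreskin fibroblasts were exposed to compound for 24 h, after which cell-surface EGFR was quantified by ELISA. Activity was fitted bidirectionally against the DMSO negative control as baseline.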

[18] = read-out: Interleukin-8 (IL8), CXCL8 (gene 3576); assay: BSK_hDFCGF_IL8: BioMAP Diversity Plus: hDFCGF Assay for Interleukin-8 (IL8) Biomarker Activity (AID 2283058); conditions: primary human foreskin fibroblasts; actives raise or lower the signal
How it was run: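 ELISA read-out of IL-8 from primary human foreskin fibroblast cultures taken 24 h after dosing; values are bidirectional fits relative to DMSO vehicle.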

[19] = BSK_hDFCGF_Proliferation: Cell Proliferation Assessment in the BioMAP Diversity Plus: hDFCGF Assay (AID 2283059); conditions: primary human foreskin fibroblasts;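 also: curves fitted for both rise and fall of signal versus DMSO baseline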
How it was run: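 This proliferation readout used SRB total-protein staining of human foreskin fibroblasts […], normalized to DMSO with bidirectional curve fitting.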

[20] = read-out: Macrophage colony-stimulating factor (MCSF), CSF1 (gene 1435); assay: BSK_hDFCGF_MCSF: BioMAP Diversity Plus: hDFCGF Assay for Macrophage colony-stimulating factor (MCSF) Biomarker Activity (AID 2283060); conditions: primary human foreskin fibroblasts; actives raise or lower the signal
How it was run: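 ELISA read-out of M-CSF in human dermal foreskin fibroblast cultures, 24 h after chemical dosing; gain or loss of signal fitted bidirectionally relative to DMSO baseline.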

Measured: AC50

O=C=NC1CCC(CC2CCC(N=C=O)CC2)CC1 (stereo not given)
active: [5] 0.0156 µM | [7] 0.0151 µM | [19] 28.5 µM | [20] 4.84 µM
inactive: all other assays above

CC1CCC(C(C)CS)CC1S (stereo not given)
inactive: [1] | [12] | [17]
active: [2] 20 µM | [3] 35.8 µM | [4] 22.3 µM | [5] 20 µM | [6] 30.9 µM | [7] 29.6 µM | [8] 36.5 µM | [9] 20 µM | [10] 29.7 µM | [11] 29.1 µM | [13] 4.25 µM | [14] 20 µM | [15] 28.8 µM | [16] 4.29 µM | [18] 28 µM | [19] 4.84 µM | [20] 6.95 µM

CCC(=O)OCc1ccccc1
inactive: all assays above

CCn1c2ccccc2c2cc(N)ccc21
active: [1] 3.97 µM | [4] 0.426 µM | [11] 2.7 µM
inactive: all other assays above

OC1OC[C@@H](O)[C@H](O)[C@H]1O (stereo not given in full)
inactive: all assays above

NCCNCCN
inactive: all assays above
